# Results from PubChem BioAssay (NCATS).
# Where “and” joins values, the source holds several entries; their conditions need not be identical. Identical values can stand only once. Results filed as inconclusive are left out. Where a call stands in place of a potency, no number is given. Calls of active or inactive are those of the source. Unless noted, calls follow the shape of the dose curve; as a rule, active = well fitted curve in the direction sought with a large enough effect; inconclusive = small, poorly fitted or top-dose-only effect, or another doubt; inactive = no such curve, though single readings can be large; an effect the other way counts as inactive or inconclusive.
# Key:
# [1] = MultiTox-Fluor Cytotoxicity Assay - LYMP1-001 - Live Cells (AID 947)
# [2] = MultiTox-Fluor Cytotoxicity Assay - LYMP1-002 - Dead Cells (AID 960); also: nearly all actives have a fitted effect of over 60% in size
# How it was run: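 Human lymphoblastoid LYMP1-002 cells, 2500/well, treated 16 h at 37 C; dead-cell protease cleavage of bis-AAF-R110 read by fluorescence (485/520); normalized to DMSO and 15 uM tetraoctylammonium bromide; AC50 from Hill fit.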
# [3] = Cell Viability - LYMP2-009 (AID 968); also: series mostly up to about 92 µM; nearly all actives have a fitted effect of over 55% in size
# [4] = biological target: Estrogen receptor (Homo sapiens) (UniProt P03372); test: qHTS assay for small molecule antagonists of estrogen receptor alpha signaling (AID 588513; active = well fitted curve in the direction sought with a large enough effect in the signal ratio, with a control signal flat, not every such curve was filed as active; the % refers to the signal ratio)
# How it was run: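 Beta-lactamase reporter, antagonist mode, HEK 293 GripTite cells; 0.5nM E2 stimulus, 18 h, 37 C; CCF4 dye 2 h RT; fluorescence. IC50 and efficacy from Hill fits, normalized to E2 and DMSO.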
# [5] = biological target: Estrogen receptor (Homo sapiens) (UniProt P03372); test: qHTS assay for small molecule agonists of estrogen receptor alpha signaling (AID 588514; calls by dose curve; also: nearly all actives have a fitted effect of over 70% in size)
# How it was run: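 ER-alpha-UAS-bla GripTite HEK293 cells, 5000/well in 2% charcoal/dextran-stripped FBS medium, treated with compound titrations 18 h at 37 C. CCF4 beta-lactamase read by fluorescence after 2 h RT; normalised to 20 nM 17-beta-estradiol (100%) and DMSO (0%), Hill fit for EC50 and efficacy.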
# [6] = biological target: Bile acid receptor (Homo sapiens) (UniProt Q96RI1); test: qHTS assay for small molecule agonists of farnesoid X receptor signaling (AID 588527; calls by dose curve; also: series mostly up to about 77 µM); conditions: HEK293T FXR-UAS-bla, beta-lactamase ratio, 16 h; stronger effect = higher value
# How it was run: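 Read-out: beta-lactamase reporter fluorescence with CCF4 substrate in GeneBLAzer FXR-UAS-bla HEK293T cells, after 16 h compound exposure at 37 C. Response scaled between DMSO basal (0%) and chenodeoxycholic acid at 100 uM (100%).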
# [7] = biological target: Glucocorticoid receptor (Homo sapiens) (UniProt P04150); test: qHTS assay for small molecule agonists of glucocorticoid receptor signaling (AID 588532; active = well fitted curve in the direction sought with a large enough effect in the signal ratio, with a control signal flat; the % refers to the signal ratio); conditions: HeLa MMTV-bla, beta-lactamase ratio, agonist, 18 h; stronger effect = higher value; percent of dexamethasone control, DMSO zero
# How it was run: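 Using MMTV-bla HeLa cells in medium with 1% stripped FBS and 25 mM HEPES, compounds were titrated and incubated overnight-length (18 h). Beta-lactamase cleavage of CCF4 was quantified by dual-emission fluorescence.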
# [8] = biological target: Glucocorticoid receptor (Homo sapiens) (UniProt P04150); test: qHTS assay for small molecule antagonists of glucocorticoid receptor signaling (AID 588533; active = well fitted inhibition curve with a large enough effect in the signal ratio, with a control signal flat, not every such curve was filed as active; the % refers to the signal ratio;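 also: cells stimulated with 2 nM dexamethasone as agonist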)
# How it was run: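 Antagonist-mode qHTS: compound titrations added to GRE-bla HeLa cells, then dexamethasone 2 nM final; 18 h, 37 C. CCF4 FRET fluorescence normalized to dexamethasone and DMSO; IC50 from Hill fit.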
# [9] = biological target: Peroxisome proliferator-activated receptor gamma (Homo sapiens) (UniProt P37231); test: qHTS assay for small molecule agonists of peroxisome proliferator-activated receptor gamma signaling (AID 588536; active = well fitted curve in the direction sought with a large enough effect in the signal ratio, with a control signal flat, not every such curve was filed as active; the % refers to the signal ratio)
# How it was run: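 Test agents, titrated, stimulated HEK293 UAS-bla cells overnight (16 h, 37 C). Substrate CCF4 was then added for two hours at room temperature before fluorescence reading.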
# [10] = biological target: Vitamin D3 receptor (Homo sapiens) (UniProt P11473); test: qHTS assay for small molecule antagonists of vitamin D receptor signaling (AID 588541; calls by dose curve;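 also: receptor activated by calcitriol during compound treatment; series mostly up to about 77 µM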)
# How it was run: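 Antagonist-mode beta-lactamase reporter assay: HEK293T VDR-UAS-bla cells were exposed to titrated compound alongside 1-alpha,25-dihydroxyvitamin D3 at 3 nM final for 16 h. Values were normalized to the 50 nM agonist control and DMSO basal, with IC50 and efficacy from Hill equation fits.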
# [11] = biological target: Vitamin D3 receptor (Homo sapiens) (UniProt P11473); test: qHTS assay for small molecule agonists of vitamin D receptor signaling (AID 588543; calls by dose curve)
# How it was run: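 β-lactamase reporter, VDR-UAS-bla HEK293T, agonist mode. Cells plated 5 h at 37 °C, compound titration 16 h at 37 °C, CCF4 dye 2 h RT, ratio 460/530 nm. Hill fit → EC50, efficacy vs 50 nM 1α,25-(OH)2D3.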
# [12] = qHTS assay for small molecule activators of the p53 signaling pathway (AID 651743; active = well fitted activation curve with a large enough effect in the signal ratio, not every such curve was filed as active; the % refers to the signal ratio; also: series mostly up to about 92 µM); conditions: HCT-116 p53RE-bla, beta-lactamase FRET ratio, 16 h; activation: stronger effect = higher value
# How it was run: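 Read-out is fluorescence intensity from the LiveBLAzer B/G FRET substrate, added for 2 hours at room temperature after HCT-116 p53RE-bla cells had been incubated with compounds for 16 hours at 37 C.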
# [13] = qHTS assay for small molecule disruptors of the mitochondrial membrane potential - 1 hr assay (AID 651754; calls by dose curve; also: nearly all actives have a fitted effect of over 35% in size)
# How it was run: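 HepG2 cells, attached overnight, were exposed to compound for 1 hr at 37C, then stained 30 min with a potentiometric dye. Ratio of red aggregate (590nm) to green monomer (535nm) fluorescence reports membrane potential; collapse shifts signal toward green.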
# [14] = biological target: Nuclear receptor ROR-gamma (Homo sapiens) (UniProt P51449); test: qHTS assay for small molecule antagonists of the retinoid-related orphan receptor gamma (ROR-gamma) signaling pathway (AID 651802);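 also: luciferase reporter luminescence driven by ROR response element; series mostly up to about 92 µM; nearly all actives have a fitted effect of over 60% in size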
# How it was run: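 CHO cells with TET-inducible ROR-gamma and RORE-luciferase reporter, dosed then doxycycline-induced. After 16 h at 37C, One-Glo luminescence read; decreased signal indicates antagonism.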
# [15] = qHTS assay for small molecule antagonists of the retinoid-related orphan receptor gamma (ROR-gamma) signaling pathway - cell viability counter screen (AID 720652; active = well fitted curve in the direction sought with a large enough effect in the repeat runs; an effect the other way counts as inactive or inconclusive;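 also: series mostly up to about 92 µM; compound exposure lasted 16 hr before ATP read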)
# How it was run: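 CHO cells carrying TET-inducible ROR and RORE-luciferase reporter, plated 5 hr, then dosed with compound plus doxycycline. After 16 hr at 37 C, viability read as intracellular ATP by CellTiter-Glo luminescence.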
# [16] = biological target: Nuclear receptor subfamily 1 group I member 2 (Rattus norvegicus) (UniProt Q9R1A7); test: qHTS assay for small molecule activators of the rat pregnane X receptor (rPXR) signaling pathway (AID 651751; call rule not given here); conditions: rPXR reporter cells, luciferase (One-Glo), 24 h
# [17] = qHTS assay for small molecule activators of the human pregnane X receptor (PXR) signaling pathway (AID 720659; call rule not given here)
# [18] = Cell Viability - LYMP2-004 (AID 966); also: nearly all actives have a fitted effect of over 65% in size
# How it was run: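 Lymphoblastoid LYMP2-004 cells, 2500 per well, were preincubated for 5 hr and then treated with compound for 24 h at 37 C in complete medium. Viability was read as cellular ATP by CellTiter-Glo luminescence, and AC50 values were taken from Hill fits to concentration-response data.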
# [19] = qHTS assay for small molecule antagonists of peroxisome proliferator-activated receptor delta signaling (AID 588535; active = well fitted inhibition curve with a large enough effect in the signal ratio, with a control signal flat, not every such curve was filed as active; the % refers to the signal ratio;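 as to max response: cells co-treated with a PPAR-delta agonist as stimulator during compound exposure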); conditions: HEK293T PPARd-UAS-bla, beta-lactamase FRET ratio, 18 h; 460 nm channel
# How it was run: (§1)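 HEK293T PPAR-delta-UAS-bla cells, 4000/well, 2% charcoal/dextran FBS; 5 h 37 C; cpd titration; 18 h 37 C; CCF4 2 h RT; FI 460/530 nm; Hill fit → IC50, efficacy.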
# [20] = biological target: Peroxisome proliferator-activated receptor delta (Homo sapiens) (UniProt Q03181); test: as above
# How it was run: as §1
# Sequence of Nuclear receptor subfamily 1 group I member 2 (Rattus norvegicus) (Q9R1A7 whole entry, looked up): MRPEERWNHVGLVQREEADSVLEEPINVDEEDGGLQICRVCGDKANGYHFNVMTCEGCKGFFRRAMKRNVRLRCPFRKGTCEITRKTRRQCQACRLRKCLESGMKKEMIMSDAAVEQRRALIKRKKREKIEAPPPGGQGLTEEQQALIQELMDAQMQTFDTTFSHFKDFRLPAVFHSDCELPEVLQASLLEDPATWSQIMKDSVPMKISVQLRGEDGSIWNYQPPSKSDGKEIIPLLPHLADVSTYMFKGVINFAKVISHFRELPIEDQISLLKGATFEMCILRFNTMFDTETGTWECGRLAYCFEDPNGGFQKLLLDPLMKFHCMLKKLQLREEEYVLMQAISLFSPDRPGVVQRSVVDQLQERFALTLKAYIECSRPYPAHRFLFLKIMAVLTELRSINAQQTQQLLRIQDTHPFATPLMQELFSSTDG
# Sequence of Nuclear receptor ROR-gamma (Homo sapiens) (P51449 whole entry, looked up): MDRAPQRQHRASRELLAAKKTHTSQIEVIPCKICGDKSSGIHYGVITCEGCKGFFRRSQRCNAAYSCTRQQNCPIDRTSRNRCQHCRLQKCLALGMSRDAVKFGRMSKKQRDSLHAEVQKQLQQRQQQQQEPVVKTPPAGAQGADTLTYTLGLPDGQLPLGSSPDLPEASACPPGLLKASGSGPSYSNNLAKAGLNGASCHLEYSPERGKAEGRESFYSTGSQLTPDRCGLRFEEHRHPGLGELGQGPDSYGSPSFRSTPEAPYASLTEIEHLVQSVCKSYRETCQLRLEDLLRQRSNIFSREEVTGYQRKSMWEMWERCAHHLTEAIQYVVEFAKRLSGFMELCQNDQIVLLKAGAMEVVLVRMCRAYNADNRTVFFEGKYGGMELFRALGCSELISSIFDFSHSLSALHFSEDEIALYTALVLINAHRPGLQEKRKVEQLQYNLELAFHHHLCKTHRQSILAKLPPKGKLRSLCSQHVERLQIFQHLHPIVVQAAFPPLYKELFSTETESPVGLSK
# Sequence of Bile acid receptor (Homo sapiens) (Q96RI1 whole entry, looked up): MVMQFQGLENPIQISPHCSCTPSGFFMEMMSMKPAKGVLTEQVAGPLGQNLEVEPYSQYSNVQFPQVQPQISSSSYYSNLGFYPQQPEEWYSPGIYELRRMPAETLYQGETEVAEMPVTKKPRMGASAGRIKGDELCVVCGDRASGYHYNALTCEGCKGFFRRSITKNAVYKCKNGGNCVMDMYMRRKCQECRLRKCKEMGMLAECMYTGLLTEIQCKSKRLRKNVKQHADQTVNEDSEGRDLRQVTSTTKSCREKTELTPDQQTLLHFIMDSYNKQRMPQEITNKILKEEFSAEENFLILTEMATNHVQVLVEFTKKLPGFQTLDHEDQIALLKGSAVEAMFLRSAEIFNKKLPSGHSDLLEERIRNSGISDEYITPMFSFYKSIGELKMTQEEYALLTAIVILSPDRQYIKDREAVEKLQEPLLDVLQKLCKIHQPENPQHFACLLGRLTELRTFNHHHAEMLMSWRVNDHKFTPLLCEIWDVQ
# Sequence of Glucocorticoid receptor (Homo sapiens) (P04150 whole entry, looked up): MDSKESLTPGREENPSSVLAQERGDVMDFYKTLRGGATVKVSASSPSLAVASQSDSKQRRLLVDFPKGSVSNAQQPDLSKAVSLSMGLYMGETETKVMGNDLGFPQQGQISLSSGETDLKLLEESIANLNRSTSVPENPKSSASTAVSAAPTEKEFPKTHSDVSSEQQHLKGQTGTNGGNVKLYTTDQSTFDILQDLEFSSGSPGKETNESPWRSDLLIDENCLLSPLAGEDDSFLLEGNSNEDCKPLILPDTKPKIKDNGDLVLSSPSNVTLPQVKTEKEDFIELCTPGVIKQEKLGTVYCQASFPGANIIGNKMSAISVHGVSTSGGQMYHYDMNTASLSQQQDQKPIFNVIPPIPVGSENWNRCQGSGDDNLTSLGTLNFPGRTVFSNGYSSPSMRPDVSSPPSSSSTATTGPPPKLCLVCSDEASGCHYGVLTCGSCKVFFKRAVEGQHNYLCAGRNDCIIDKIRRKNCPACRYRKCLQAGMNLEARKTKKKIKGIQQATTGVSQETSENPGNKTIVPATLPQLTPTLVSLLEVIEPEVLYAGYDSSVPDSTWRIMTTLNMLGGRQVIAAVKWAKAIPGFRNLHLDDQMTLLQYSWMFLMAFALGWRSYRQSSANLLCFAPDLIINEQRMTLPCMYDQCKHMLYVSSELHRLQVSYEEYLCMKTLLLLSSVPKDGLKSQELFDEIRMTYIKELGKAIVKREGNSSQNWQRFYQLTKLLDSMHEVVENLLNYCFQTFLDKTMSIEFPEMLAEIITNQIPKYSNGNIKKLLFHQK
# Sequence of Peroxisome proliferator-activated receptor gamma (Homo sapiens) (P37231 whole entry, looked up): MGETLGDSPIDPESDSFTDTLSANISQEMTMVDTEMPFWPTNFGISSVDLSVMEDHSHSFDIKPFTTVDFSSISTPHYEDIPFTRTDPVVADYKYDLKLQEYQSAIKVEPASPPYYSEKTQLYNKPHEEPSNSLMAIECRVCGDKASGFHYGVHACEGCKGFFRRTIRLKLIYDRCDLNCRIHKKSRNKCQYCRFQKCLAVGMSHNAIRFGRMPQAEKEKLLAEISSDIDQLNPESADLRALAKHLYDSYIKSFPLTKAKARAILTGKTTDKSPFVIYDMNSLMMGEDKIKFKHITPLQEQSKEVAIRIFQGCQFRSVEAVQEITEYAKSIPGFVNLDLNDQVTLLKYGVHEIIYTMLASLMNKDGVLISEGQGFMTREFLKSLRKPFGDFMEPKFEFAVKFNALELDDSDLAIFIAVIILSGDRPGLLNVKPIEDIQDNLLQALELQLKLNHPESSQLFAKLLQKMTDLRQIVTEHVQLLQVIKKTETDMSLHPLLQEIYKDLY
# Sequence of Peroxisome proliferator-activated receptor delta (Homo sapiens) (Q03181 whole entry, looked up): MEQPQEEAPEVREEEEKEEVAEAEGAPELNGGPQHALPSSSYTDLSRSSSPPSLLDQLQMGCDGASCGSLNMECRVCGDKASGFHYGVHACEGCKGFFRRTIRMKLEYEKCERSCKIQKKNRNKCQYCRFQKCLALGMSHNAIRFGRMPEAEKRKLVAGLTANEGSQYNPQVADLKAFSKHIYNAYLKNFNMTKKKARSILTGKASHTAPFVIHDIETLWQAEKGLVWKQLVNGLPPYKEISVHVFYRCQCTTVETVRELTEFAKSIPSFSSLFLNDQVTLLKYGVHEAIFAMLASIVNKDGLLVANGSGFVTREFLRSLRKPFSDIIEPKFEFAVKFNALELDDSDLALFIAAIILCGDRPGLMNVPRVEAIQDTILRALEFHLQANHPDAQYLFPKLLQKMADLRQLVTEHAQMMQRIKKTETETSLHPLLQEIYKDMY
# Sequence of Vitamin D3 receptor (Homo sapiens) (P11473 whole entry, looked up): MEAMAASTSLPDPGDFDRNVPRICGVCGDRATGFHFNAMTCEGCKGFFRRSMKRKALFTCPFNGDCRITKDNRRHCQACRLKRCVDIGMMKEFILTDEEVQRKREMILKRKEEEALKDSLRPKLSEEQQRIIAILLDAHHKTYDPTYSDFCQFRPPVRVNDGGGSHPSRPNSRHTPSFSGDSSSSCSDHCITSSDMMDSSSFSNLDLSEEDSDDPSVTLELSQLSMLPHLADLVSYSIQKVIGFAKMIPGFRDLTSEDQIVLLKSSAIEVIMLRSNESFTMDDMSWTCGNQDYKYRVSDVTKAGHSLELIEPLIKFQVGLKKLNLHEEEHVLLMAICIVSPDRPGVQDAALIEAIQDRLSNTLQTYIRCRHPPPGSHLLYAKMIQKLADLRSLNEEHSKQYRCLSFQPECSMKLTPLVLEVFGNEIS
# Sequence of Estrogen receptor (Homo sapiens) (P03372 whole entry, looked up): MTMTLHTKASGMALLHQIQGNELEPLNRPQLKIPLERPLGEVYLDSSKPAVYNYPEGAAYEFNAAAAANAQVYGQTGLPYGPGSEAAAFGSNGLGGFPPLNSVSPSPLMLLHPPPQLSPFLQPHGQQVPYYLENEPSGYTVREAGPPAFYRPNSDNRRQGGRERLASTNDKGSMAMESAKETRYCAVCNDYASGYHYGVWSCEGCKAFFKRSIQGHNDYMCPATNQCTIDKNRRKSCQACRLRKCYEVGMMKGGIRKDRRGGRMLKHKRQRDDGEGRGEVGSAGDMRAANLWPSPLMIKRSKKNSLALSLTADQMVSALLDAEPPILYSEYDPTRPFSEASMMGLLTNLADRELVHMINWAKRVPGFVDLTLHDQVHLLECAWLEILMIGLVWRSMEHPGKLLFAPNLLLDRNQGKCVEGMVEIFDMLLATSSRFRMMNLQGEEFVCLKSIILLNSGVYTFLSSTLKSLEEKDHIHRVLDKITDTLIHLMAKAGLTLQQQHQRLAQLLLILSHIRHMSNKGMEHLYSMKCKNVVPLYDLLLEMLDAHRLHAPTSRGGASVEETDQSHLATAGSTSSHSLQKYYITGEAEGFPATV
Compound,Potency [1],Potency [2],Potency [3],Potency [4],Potency [5],activation [6],activation [7],Potency [8],outcome [9],outcome [10],outcome [11],activation [12],Potency [13],Potency [14],Potency [15],max response [16],outcome [17],Potency [18],max response [19],Potency [20]
CCCSC(=O)Cl,inactive,inactive,inactive,inactive,inactive,0.0371% (inactive),2.44% (inactive),inactive,inactive,inactive,inactive,-3.85% (inactive),inactive,inactive,inactive,-3.99% (inactive),inactive,,,
CC(Cl)Cl,inactive,inactive,inactive,inactive,inactive,-0.0258% (inactive),-9.28% (inactive),inactive,inactive,inactive,inactive,-4.47% (inactive),inactive,inactive,inactive,-1.43% (inactive),inactive,inactive,2.53%,inactive
O=C(Cl)/C=C/C(=O)Cl,inactive,inactive,inactive,inactive,inactive,1.15% (inactive),18.2% (inactive),inactive,inactive,inactive,inactive,-2.72% (inactive),inactive,inactive,inactive,0.356% (inactive),inactive,inactive,,
Cc1cccc([N+](=O)[O-])c1,inactive,inactive,inactive,inactive,inactive,-1.63% (inactive) and -0.0408% (inactive),4.17% (inactive) and -5.85% (inactive),inactive,inactive,inactive,inactive,-0.671% (inactive),inactive,,inactive,,,inactive,12.7% and -9.62%,inactive
c1ccc2c(c1)CCCC2,inactive,inactive,inactive,inactive,inactive,-2.64% (inactive),3.9% (inactive),inactive,inactive,inactive,inactive,2.11% (inactive),inactive,inactive,inactive,-0.477% (inactive),inactive,inactive,,
S=C=Nc1cccc2ccccc12,inactive,inactive,inactive,inactive,inactive,-1.78% (inactive),2.48% (inactive),inactive,inactive,inactive,inactive,3.44% (inactive),,inactive,inactive,5.78% (inactive),,inactive,-3.26%,inactive
O=NN(c1ccccc1)c1ccccc1,inactive,inactive,inactive,inactive,inactive,-0.746% (inactive) and 1.47% (inactive),-1.26% (inactive) and -2.24% (inactive),inactive,inactive,,,-0.087% (inactive) and -2.72% (inactive),inactive,inactive,inactive,2.63% (inactive) and 4.55% (inactive),inactive,inactive,35.3%,inactive
CCCCCCCC(=O)Cl,inactive,inactive,inactive,inactive,inactive,0.289% (inactive),5.97% (inactive),inactive,inactive,,,-1.82% (inactive),inactive,inactive,inactive,5.82% (inactive),inactive,inactive,,
O=[N+]([O-])c1cccc2ccccc12,inactive,inactive,inactive,inactive,inactive,,,,inactive,,,-1.88% (inactive) and -1.02% (inactive),inactive,inactive,,5.16% (inactive) and 1.63% (inactive),inactive,inactive,-7.08% and 18.1%,inactive
C=CCOC(=O)c1ccccc1N,inactive,inactive,inactive,inactive,inactive,,3.1% (inactive),inactive,inactive,inactive,inactive,,inactive,inactive,inactive,4.98% (inactive),inactive,inactive,8.66%,inactive
